In PubChem BioAssay AID990 (National Center for Advancing Translational Sciences (NCATS), 2007):
Activity calls are given as the source filed them.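 Rule for the calls: active = compound that made reporter-free parental cells show up as glowing objects under laser imaging, so likely a fluorescent false positive; inactive = the rest.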

assay: Parental Cell Counter Screen Assay for Epigenetic Modulators; conditions: parental c127i cells, compound fluorescence imaging, 30 h
Excerpt: NIH Molecular Libraries Screening Centers Network [MLSCN] NIH Chemical Genomics Center [NCGC] MLSCN Grant: 1 X01 MH079860-01 Assay Provider: Elisabeth D. Martinez, University of Texas SW Medical Center NCGC Assay Overview: This assay is a counter screen for the Locus Derepression (LDR) assay (PubChem AID 597). The LDR assay detects the derepression of a GFP reporter that is stably integrated in a region of the genome of murine c127i mammary cells that is presumably silenced. Compounds that cause derepression of the locus to express GFP are identified by enumerating GFP positive cells using a laser-scanning microplate cytometer. […] Compounds active in the parental c127i cells are likely fluorescent.
NCGC Assay Protocol Summary: Two hundred and fifty cells in 5 uL per well were dispensed into black, clear-bottom 1536-well plates. Twenty-three nL compound was transferred to the assay plate and cells were incubated 30 hours at 37 C. Medium was removed, cells were washed two times with PBS, and fluorescent cells were enumerated as objects between the sizes of 20 to 120 um width and depth using a laser-scanning microplate imager (Acumen Explorer Ex3, TTP Labtech).

Row | Structure (SMILES) | outcome | Potency
1 | Cc1ccc2ccc(C(Nc3cccc(Cl)c3)c3ccccn3)c(O)c2n1 (stereo not given) | inactive | 
2 | COC(=O)c1cccc(NC(c2ccccn2)c2ccc3cccnc3c2O)c1 (stereo not given) | inactive | 
3 | Oc1c(C(Nc2ccccc2C(F)(F)F)c2ccccn2)ccc2cccnc12 (stereo not given) | inactive | 
4 | CCN(CC)c1ccc2cc(-c3nc4ccccc4[nH]3)c(=O)oc2c1 |  | 410 nM [fluorescent] (active)
5 | CN(C)C(=O)CSc1cccc2cccnc12 | inactive | 
6 | O=C(Cc1ccccc1)NC(c1ccco1)c1ccc2cccnc2c1O (stereo not given) | inactive | 
7 | COc1ccc(C(NC(=O)C(C)C)c2ccc3cccnc3c2O)cc1 (stereo not given) | inactive | 
8 | CC(C)C(=O)NC(c1ccc(Cl)cc1Cl)c1ccc2cccnc2c1O (stereo not given) | inactive | 
9 | c1ccc(Nc2nc(Nc3ccccc3)nc(-n3cccn3)n2)cc1 | inactive | 
10 | CCN1CSC(=S)N(CC)C1 | inactive | 
11 | CCCCC1CC1C(=O)Nc1ccc(OC)c(OC)c1 (stereo not given) | inactive | 
12 | CC(C)C(=O)NC(c1ccco1)c1cc([N+](=O)[O-])c2cccnc2c1O (stereo not given) | inactive | 
13 | Cc1cc(C)n(-c2nc(NC(C)(C)C)nc(NC(C)(C)C)n2)n1 | inactive | 
14 | COCc1cc(CN2CCN(C)CC2)c(O)c2ncccc12 | inactive | 
15 | CC(C)C(=O)NC(c1ccc(C(C)C)cc1)c1cc(Cl)c2cccnc2c1O (stereo not given) | inactive | 
16 | Cc1cc(C)n(-c2nc(NC(C)C)nc(NC(C)(C)C)n2)n1 | inactive | 
17 | c1cnn(-c2nc(N3CCOCC3)nc(N3CCOCC3)n2)c1 | inactive | 
18 | O=C1OCCC1Sc1cccc2cccnc12 (stereo not given) | inactive | 
19 | O=C(Oc1cccc2cccnc12)c1ccc(Br)o1 | inactive | 
20 | Cc1ccc(N=Nc2ccc(O)c3ncccc23)cc1C | inactive | 

Row | Structure (SMILES) | outcome | Potency
21 | CCOCc1ccc(O)c2ncccc12 | inactive | 
22 | CC(C)C(=O)NC(c1ccco1)c1ccc2cccnc2c1O (stereo not given) | inactive | 
23 | COc1ccc(C)cc1N=Nc1ccc(O)c2ncccc12 | inactive | 
24 | CC(C)C(=O)NC(/C=C/c1ccccc1)c1cc([N+](=O)[O-])c2cccnc2c1O (stereo not given) | inactive | 
25 | COc1ccc(C)cc1NC(c1ccccn1)c1ccc2cccnc2c1O (stereo not given) | inactive | 
26 | CC(C)C(=O)NC(c1ccc(N(C)C)cc1)c1ccc2cccnc2c1O (stereo not given) | inactive | 
27 | Oc1ccc(COCc2ccccc2)c2cccnc12 | inactive | 
28 | Cc1cc(C)n(-c2nc(NC(C)C)nc(NC(C)C)n2)n1 | inactive | 
29 | O=C(CSc1cccc2cccnc12)Nc1ccccc1 | inactive | 
30 | CN1CCN(Cc2cc(Cl)c3cccnc3c2O)CC1 | inactive | 
31 | O=C(CC(c1ccco1)S(=O)(=O)c1ccccc1)c1ccc(F)cc1 (stereo not given) | inactive | 
32 | Oc1c(C(Nc2ccccn2)c2ccccn2)ccc2cccnc12 (stereo not given) | inactive | 
33 | CC(C)C(=O)NC(c1cccs1)c1cc(Cl)c2cccnc2c1O (stereo not given) | inactive | 
34 | O=C(CSc1cccc2cccnc12)N1CCCC1 | inactive | 
35 | CC(/C=C/C(=O)NO)=C\[C@@H](C)C(=O)c1ccc(N(C)C)cc1 | inactive | 
36 | CCNc1nc(NCC)nc(-n2cc(C(=O)c3cc(Cl)ccc3O)cn2)n1 | inactive | 
37 | CC(C)C(=O)NC(c1ccco1)c1cc(Cl)c2cccnc2c1O (stereo not given) | inactive | 
38 | CCNc1nc(NCC)nc(-n2nc(C)cc2C)n1 | inactive | 
39 | COc1ccc(C(=O)NC(c2ccco2)c2cc(Cl)c3cccnc3c2O)cc1 (stereo not given) | inactive | 
40 | COc1ccc(NC(c2ccccn2)c2ccc3cccnc3c2O)cc1 (stereo not given) | inactive | 
